CF NFkB inh – inhibitors of PAF-induced NF-kB signaling, primary screen, cell-based, GFP fluorescence, uHTS; KKLEB NF-kB-GFP reporter, GFP fluorescence overnight; inhibition, % at 5 µM; actives 0.86% (n = 360,000);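 active = at least 50% inhibition at 5 µM, scaled per plate between neutral and stimulator controls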;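 also: PAF is a Pseudomonas aeruginosa culture filtrate used as stimulus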
HIF-2a block – HIF-2a reporter inhibitors, primary screen, luminescence, 786-0 RCC cells; actives 0.72% (n = 360,000); inhibition, % at 18.8 µM; 786-0 RCC cells HIF-2a reporter, luciferase luminescence, overnight;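 active = inhibition of the luminescence signal of 40% or more relative to plate controls, in a single-dose primary screen at 18.75 µM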
Peg3 prom inh – Peg3 promoter-driven luciferase inhibitors, primary screen, cell-based, HeLa, luciferase luminescence | AID 588405, 2011 | actives 1.7% (n = 360,000) | HeLa PEG-Prom luciferase reporter, overnight | inhibition, % at 20 µM;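 active = inhibition of at least 50% at 20 µM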
TWEAK Fn14 block – inhibitors of TWEAK-Fn14 signaling, primary screen, luciferase reporter cells, uHTS | TWEAK-stimulated Fn14 reporter cells, luciferase luminescence, 8 h | inhibition, % at 10 µM | actives 2% (n = 360,000); in the data active = inhibition above about 50%
KKLEB tox – cytotoxicity in KKLEB CF airway cells, primary screen, cytotoxicity control for CF NF-kB inhibitor project, cell-based, uHTS, fluorescence assay plates; actives 0.36% (n = 360,000); KKLEB CF airway cells viability, ATPlite luminescence, overnight; active compounds read low; cells stimulated with P. aeruginosa culture filtrate; activity change (cytotoxicity), % at 5 µM;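 active = corrected activity change at or below -50% at 5 µM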
TROY signal inh – inhibitors of TROY-driven NF-kB signaling, primary screen, Q293 LMP1-TROYcd cells, NF-kB luciferase, uHTS | Q293 LMP1-TROYcd NF-kB luciferase reporter, 4 h | actives 0.98% (n = 360,000) | inhibition, % at 10 µM;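 active = compounds whose plate-normalised and pattern-corrected inhibition of the luciferase reporter signal at the single screening dose is 50% or more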
Of the large screens only hits and unclear results are named; the others gave an inactive call. Sampled rows, rich in hits. Any-hit rate of the full collection: about 4%.

O=C(Nc1ccc(Br)cc1F)c1ccc2c(c1)OCCO2	TWEAK Fn14 block 51
Cc1ccc(S(=O)(=O)N2CCOCC2)cc1C(=O)OCC(=O)NCCc1ccccc1	none
Cc1nn(-c2ccccc2)c(N2CCCC2)c1/C=N/NC(=O)c1cc(-c2ccccn2)nc2ccccc12	Peg3 prom inh 56.8
[O-][n+]1ccccc1/C=C/c1ccccc1	none
COc1cccc(NC(=O)c2cc3ccccc3oc2=O)c1	TWEAK Fn14 block 86
Cc1cc(/C=C2\C(=N)N3C(SCc4ccccc4)=NSC3=NC2=O)c(C)n1Cc1ccccc1	KKLEB tox -53
O=C(C1CCN(S(=O)(=O)c2cccc3cccnc23)CC1)N1CCN(c2ccc(Cl)cc2)CC1	TWEAK Fn14 block 51
CCOC(=O)C1(CCCc2ccccc2)CCN(C(=O)c2cc(C)nn2CC)CC1	none
Cc1ccc(NC(=O)CN(C)S(=O)(=O)c2ccc3c(c2)n(C)c(=O)c(=O)n3C)cc1	none
CCCOC(c1ccccc1)(c1ccc(C(F)(F)F)cc1)C(Oc1nc(C)cc(C)n1)C(=O)O (configuration not stated)	TWEAK Fn14 block 61
O=C1C=CC(=O)N1c1ccc2c(c1)Cc1cc(F)ccc1-2	Peg3 prom inh 97
COc1cc(OC)cc(-n2nnnc2SCC(=O)N2CCCC2)c1	none
O=C(COC(=O)c1n[nH]c(=O)c2ccccc12)NC1CCCCC1	none
COc1cc(/C=N/NC(=O)c2ccc(COc3cc(C)ccc3C(C)C)cc2)cc(OC)c1O	HIF-2a block 69
Cc1ccc(-n2nc3c(N4CCC(C(=O)NCc5ccc(C)o5)CC4)nnc(C)c3c2C)cc1	none
O=C(O)c1cccc2c1C(=O)c1ccccc1-2	none
CCOc1ccccc1C(=O)Nc1c[nH]c(=O)[nH]c1=O	none
O=S(=O)(Nc1ccc(-n2cccc2)cc1)c1ccc(Cl)c(Cl)c1	TROY signal inh 55
Cc1cccc(/C(N)=N/OC(=O)C23CC4CC(CC(C4)C2)C3)c1	TROY signal inh 60
CN1CCN(S(=O)(=O)c2ccc(Oc3cccc(C(F)(F)F)c3)nc2)CC1	none
O=C(O)CCCNS(=O)(=O)c1ccccc1	TWEAK Fn14 block 62.5
Cc1c(N=C2N=C(NC(=O)c3ccc(F)cc3)c3ccccc32)c(=O)n(-c2ccccc2)n1C	Peg3 prom inh 63
O=C(Nc1ccccc1Cl)c1ccc(C(=O)Nc2ccccc2Cl)cc1	TROY signal inh 62
O=C(NCc1ccc(F)cc1)c1c2c(nc3ccccc13)CCN(Cc1ccccc1)C2	none
CCOC(=O)c1c(CSC(=N)N)n(-c2ccc(C)cc2)c2cc(Br)c(OC(C)=O)cc12	Peg3 prom inh 54, TWEAK Fn14 block 92
O=C(N/N=C/c1cc2ccccc2nc1Cl)/C(=C/c1cccs1)NC(=O)c1ccccc1	Peg3 prom inh 66
Cc1cccc(C)c1NC(=O)C(C1CC1)n1c(-c2ccc(C(F)(F)F)cc2)nc2ccccc21 (configuration not stated)	none (no result: CF NFkB inh, Peg3 prom inh, TWEAK Fn14 block, KKLEB tox, TROY signal inh)
CC1CCCC(NCC(O)COC(c2ccc(F)cc2)c2ccc(F)cc2)C1C (configuration not stated)	Peg3 prom inh 104
N#Cc1c(N)n(CCOC(=O)c2cccc([N+](=O)[O-])c2)c2nc3ccccc3nc12	none
COc1ccc(CCNC(=O)CNS(=O)(=O)c2ccc(Cl)cc2)cc1	none
CC(OC(=O)Cn1cnc2c1c(=O)n(C)c(=O)n2C)C(=O)N(C)c1ccccc1 (configuration not stated)	none
Cc1ccccc1NC(=O)c1cccc(C(=O)Nc2ccccc2C)n1	none
O=C(CN1c2ccccc2Sc2ccccc21)NNC(=O)Nc1ccc(Cl)c(Cl)c1	TROY signal inh 59.3
COc1cccc(Cn2c(N)c(C#N)c3nc4ccccc4nc32)c1OC	TROY signal inh 65.2
COc1ccc(-c2cc(CCCC(=O)NCc3ccccn3)no2)cc1	TWEAK Fn14 block 86
O=C(Nc1ccc(OCc2ccccc2)cc1)Nc1ccccc1C(=O)NCCCN1CCOCC1	TWEAK Fn14 block 89
COc1ccc(-c2c3c(nc4sc5c(Cl)nc(C)nc5c24)CCC3)cc1	Peg3 prom inh 109
O=C(Nc1cccc(OC(F)(F)F)c1)C1Cc2c(-c3cccc(F)c3)ccnc2O1 (configuration not stated)	none
O=C1NC[C@H](CCCCN2C[C@H](Cc3ccc(O)cc3)N(Cc3ccccc3)C(=O)C2=O)N(CCc2ccccc2)C1=O	none (no result: CF NFkB inh, Peg3 prom inh, KKLEB tox)
N/C(=N\OC(=O)c1ccc2c(c1)OCO2)c1cccc([N+](=O)[O-])c1	none
Cc1cccc(C)c1NC(=O)COC(=O)[C@@H]1CCCN1C(=O)c1cccs1	none
COc1cc(C(=O)Nc2ccc(C)cn2)ccc1OCC(=O)N1CCOCC1	none
NC1=NC[C@H](Cc2ccccc2)N1CCCCC1CCCCC1	Peg3 prom inh 71
CC(=O)Oc1ccc(C#C/C=C2\c3ccccc3C(=O)N2c2ccccc2)cc1	TWEAK Fn14 block 50.7
Fc1cccc(Cc2c(-c3ccco3)nc3c4ccccc4ccn23)c1	TWEAK Fn14 block 51
COCCNC(=O)C1CCCN(Cc2ccc(-c3ccccc3)cc2)CC1 (configuration not stated)	none
CCN(CC)c1ccc(-c2nn3c(-c4n[nH]c5c4CCC5)nnc3s2)cc1	TROY signal inh 52
Cc1ccc(C(=O)C(C)OC(=O)C2CCN(c3ccc(C(F)(F)F)cn3)CC2)cc1 (configuration not stated)	none
CCCC#CCN1CCN(C23CC4CC(CC(C4)C2)C3)CC1	none
COc1cc(/C=C2/C(=O)ON=C2c2ccccc2)ccc1O	HIF-2a block 53.2
CN(CC(=O)Nc1ccccc1Cl)C(=O)Cn1cc(C(F)(F)F)ccc1=O	none
Clc1ccc(-c2csc3ncnc(Cl)c23)cc1	none
COc1ccc2nc(SC(C)C(=O)NCC(=O)Nc3ccc(F)c(F)c3F)[nH]c2c1 (configuration not stated)	none
N/C(=N\OC(=O)c1ccc(Cl)cc1)c1ccc(Cl)cc1	none
O=C(/C=C/c1ccccc1)N1CCN(CC(O)COc2ccccc2)CC1 (configuration not stated)	TROY signal inh 53.9
